Shown are actives, neighbours in structure and some others; about 4.8% of the full set was active somewhere.
hgDAF-12 ag – H. glycines DAF-12 receptor agonists, primary screen, cell-based, luminescence, HEK293, GAL4 fusion, UAS-luciferase | activation, % at 6.8 µM | HEK293 GAL4-hgDAF12 UAS-luciferase reporter, agonist luminescence; normalized to butyrate control | 370,000 compounds, 1.8% hits | AID 687014, 2013;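 active = activation above a cutoff set at the mean of all screened compounds plus 3 SD, cut at about 10% in these data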
DAX1 inh-1 – DAX1 (NR0B1) inhibitors on StAR promoter, primary screen, cell-based, luminescence, SF-1 (NR5A1), full-length DAX-1; AID 652010, 2013; inhibition, % at 6.8 µM; 370,000 compounds, 1.1% hits; HEK293T StAR-luciferase reporter, SF-1/DAX-1 repression relief;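 active = inhibition above the mean over all tested compounds plus 3 SD, cut at about 3.6% in these data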;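 note: higher inhibition means more luminescence from relief of DAX-1 repression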
DAX1 inh-2 – DAX1 (NR0B1) inhibitors, primary screen, cell-based, HEK293, Gal4-DAX1, luciferase luminescence | Nuclear receptor subfamily 0 group B member 1 (Homo sapiens), P51843 | HEK293 Gal4-DAX1 luciferase reporter | inhibition, % at 6.75 µM | 340,000 compounds, 0.99% hits | AID 504766, 2011;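 active = inhibition above the mean over all tested compounds plus 3 SD, cut at about 4.2% in these data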;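 note: inhibition shows as a rise in luminescence from relieved DAX1 repression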
ssDAF-12 act – S. stercoralis DAF-12 nuclear receptor activators, primary screen, cell-based, luminescence, HEK293, GRIP1 co-expression, lit1-tk-luc. 370,000 compounds, 1% hits. activation, % at 6.8 µM. HEK293 ssDAF-12/GRIP1 lit1-tk-luc reporter; % of 3 µM dafachronic acid response. AID 652126, 2013;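 active = activation above the mean over all tested compounds plus 3 SD, cut at about 0.9% in these data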
hcDAF-12 act – H. contortus DAF-12 nuclear receptor activators, primary screen, cell-based, luminescence, HEK293, lit1-tk-luc reporter. 370,000 compounds, 1.4% hits. HEK293 hcDAF-12 lit1-tk-luc reporter; 0% DMSO, 100% Δ7-dafachronic acid. activation, % at 6.8 µM. AID 652067, 2013;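 active = activation above the mean of all tested compounds plus 3 SD, cut at about 5.5% in these data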
SMARCA2 act – SMARCA2 (BRM) function activators, primary screen, cell-based, luminescence, high throughput | MG213 cells, MMTV-luciferase reporter, dexamethasone, overnight | activation, % at 9.1 µM | AID 652017, 2013 | 370,000 compounds, 1% hits; in the data active = activation above about 7.8%
DAX1 inh confirm – DAX1 (NR0B1) inhibitors relieving SF-1 repression, confirmation, cell-based, luminescence, HEK293T, full-length DAX-1, SF-1 activated StAR promoter | shares compounds with DAX1 inh-1 | HEK293T StAR-promoter luciferase reporter, SF-1/DAX-1 repression | inhibition, % at 6.8 µM | 2,400 compounds, 87% hits;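 active = inhibition above the average of every tested compound plus 3 SD, cut at about 3.8% in these data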
Target sequence (P51843 whole entry, looked up): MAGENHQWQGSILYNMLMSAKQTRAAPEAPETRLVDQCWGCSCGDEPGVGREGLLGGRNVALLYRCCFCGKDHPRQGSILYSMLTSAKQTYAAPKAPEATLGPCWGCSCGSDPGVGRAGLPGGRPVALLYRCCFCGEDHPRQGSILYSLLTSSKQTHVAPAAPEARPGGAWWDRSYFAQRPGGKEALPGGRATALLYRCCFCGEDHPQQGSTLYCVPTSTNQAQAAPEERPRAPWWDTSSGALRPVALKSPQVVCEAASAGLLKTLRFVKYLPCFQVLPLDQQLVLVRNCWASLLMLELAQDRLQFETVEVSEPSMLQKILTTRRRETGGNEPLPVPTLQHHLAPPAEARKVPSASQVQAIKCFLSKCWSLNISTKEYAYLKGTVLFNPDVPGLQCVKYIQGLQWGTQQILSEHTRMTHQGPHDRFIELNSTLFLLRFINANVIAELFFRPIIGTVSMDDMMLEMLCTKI
SF1 mutant ctr – StAR reporter signal changes without DAX1, counter-screen for DAX1 inhibitor project, cell-based, luminescence, AF-2 mutant SF-1, transactivation; shares compounds with DAX1 inh-1; HEK293 StAR-luciferase, SF-1 AF2 mutant; inhibition, % at 6.8 µM; 2,400 compounds, 78% hits;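 active = inhibition above the mean of all tested compounds plus 3 SD, cut at about 3% in these data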
SMARCA2 conf – SMARCA2 (BRM) function activators, confirmation, cell-based, luminescence, triplicate; 3,500 compounds, 30% hits; MG213 cells, MMTV-luciferase with dexamethasone, overnight; MG213 cells expressing E1A, Rb sequestered; DMSO wells 0%, reference activator 100%; activation, % at 9.1 µM; shares compounds with SMARCA2 act; AID 652260, 2013;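 active = activation above its plate's cutoff, the mean activation of tested wells plus 3 SD, cut at about 7.9% in these data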
VP16 Luc act – GAL4-VP16 luciferase reporter activation, counter-screen for SMARCA2 (BRM) activator project, cell-based, pG5luc, luminescence, high throughput | shares compounds with SMARCA2 act | HEK293 GAL4-VP16 pG5luc reporter; scaled: DMSO wells 0%, SAHA wells 100% | activation, % at 9.1 µM | 3,500 compounds, 41% hits | AID 686939, 2013;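 active = activation above the solvent-only control well mean plus 3 SD, averaged across control plates, cut at about 5.2% in these data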
LXRb hcDAF ctr – LXR agonists, Gal4 luciferase reporter, confirmation, counter-screen for hcDAF-12 agonist project, cell-based, luminescence, HEK293, H. contortus campaign; shares compounds with hcDAF-12 act; HEK293 Gal4-LXR tk-luc reporter, 24 h; normalized: DMSO 0%, positive control 100%; activation, % at 6.8 µM; 3,400 tested, under 10 active; AID 743027, 2013;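 active = mean percent activation of the reporter above a cutoff set as the average over tested compounds plus their standard deviation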
hcDAF12 ag – H. contortus DAF-12 receptor agonists, confirmation, cell-based, luminescence, HEK293, lit1-tk-luc, triplicate | shares compounds with hcDAF-12 act | HEK293 hcDAF-12 lit1-tk-luc reporter; % of Δ7-dafachronic acid response | activation, % at 6.8 µM | 3,400 compounds, 61% hits | AID 743032, 2013;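 active = mean activation across triplicate tests above the threshold derived from the earlier primary screen, cut at about 5.5% in these data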
hgDAF12 ag – H. glycines DAF-12 receptor agonists, confirmation, cell-based, luminescence, HEK293, GAL4-LBD fusion | shares compounds with hgDAF-12 ag | HEK293 GAL4-hgDAF12 luciferase reporter, agonist mode; percent of butyrate response | activation, % at 6.8 µM | 3,300 compounds, 80% hits | AID 743050, 2013;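 active = mean activation over triplicate wells above the hit cutoff derived from the earlier primary screen, cut at about 11% in these data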
LXR ag 2 – LXR agonists, Gal4 luciferase reporter, confirmation, counter-screen for hgDAF-12 agonist project, cell-based, luminescence, HEK293, H. glycines campaign. shares compounds with hgDAF-12 ag. 24 h. activation, % at 6.8 µM. 3,300 tested, under 10 active. AID 743051, 2013;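 active = mean activation of the triplicate above a set limit carried over from the primary screen, none filed active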
Each line names hits and unclear results; the compound was inactive in the other large screens (follow-up assays come after a bar, where shown).

Nc1c(C(=O)OCC(=O)Nc2ccccc2Br)[nH]c(=O)[nH]c1=O	none
O=C(NC(=S)NCc1ccccc1)c1cccc([N+](=O)[O-])c1	none
Cc1cc(NC(=O)c2ccccc2Cl)ccc1NC(=O)c1ccccc1Cl	none
CC(C)C(=O)Nc1ccc2nn(-c3ccccc3)nc2c1	hgDAF-12 ag 22, DAX1 inh-1 12, ssDAF-12 act 1.0, hcDAF-12 act 8.8, SMARCA2 act 9.4 | DAX1 inh confirm 13 | SF1 mutant ctr 7.3 | SMARCA2 conf inactive | VP16 Luc act 20 | LXRb hcDAF ctr inactive | hcDAF12 ag 8.4 | hgDAF12 ag 19 | LXR ag 2 inactive
COC(=O)C1=C(C)N(C)C(=S)N(C)C1c1ccc(OC)cc1 (configuration not stated)	none
Cc1ccc2cc3c(N)c(C(=O)N4CCOCC4)sc3nc2c1	hgDAF-12 ag 16, DAX1 inh-1 5.6, DAX1 inh-2 5.1, ssDAF-12 act 1.0, hcDAF-12 act 6.2, SMARCA2 act 9.5 | DAX1 inh confirm 12 | SF1 mutant ctr 5.9 | SMARCA2 conf 14 | VP16 Luc act 14 | hgDAF12 ag inactive | LXR ag 2 inactive
CCCn1nnc(NC(=S)NC(=O)c2cccs2)n1	none
Cc1cc(C(=O)Nc2ccc(Br)cn2)sc1C	hgDAF-12 ag 14.0, DAX1 inh-1 6.3, hcDAF-12 act 5.8 | DAX1 inh confirm 12.9 | SF1 mutant ctr 8.6 | hgDAF12 ag 17.8 | LXR ag 2 inactive
Cc1ccc(C(=O)Nc2nc(=O)n(C(=O)CC(C)C)s2)cc1	none
O=C(Nc1ccc2c(c1)Cc1ccccc1-2)c1ccco1	hgDAF-12 ag 17, DAX1 inh-1 5.6, hcDAF-12 act 6.3 | DAX1 inh confirm 17 | SF1 mutant ctr 10 | hgDAF12 ag 21 | LXR ag 2 inactive
O=C(NN=Cc1ccc2c(c1)OCO2)NN=Cc1ccc2c(c1)OCO2	none
NC(=O)c1ccc(OCc2ccccc2)nc1	hgDAF-12 ag 15.0, DAX1 inh-1 5.0 | DAX1 inh confirm 5.8 | SF1 mutant ctr 3.3 | hgDAF12 ag 11.4 | LXR ag 2 inactive
O=C(NS(=O)(=O)Nc1ccc(Cl)cc1)c1c[nH]c2ccccc12	none
Cc1ccc(-c2nc3ccc(Br)cn3c2Cc2ccccc2)cc1	hgDAF-12 ag 14, DAX1 inh-1 5.4 (no result: DAX1 inh-2) | DAX1 inh confirm 8.2 | SF1 mutant ctr inactive | hgDAF12 ag 16 | LXR ag 2 inactive
N#CCSc1nnc(-c2ccccc2O)n1Cc1ccccc1	none
FC(F)(F)c1nnc2c(Sc3ccccc3)nc3ccccc3n12	none
CCOc1cccc(-c2c(C(=O)N/N=C/c3ccc(Br)cc3)nnn2-c2nonc2N)c1	none
Cn1cnc([N+](=O)[O-])c1SCC(O)CCl (configuration not stated)	none
CC(C)Cc1ccc(-c2cc3nc(NCCCn4ccnc4)ccn3n2)cc1	hgDAF-12 ag 15, DAX1 inh-1 5.5, hcDAF-12 act 6.1 (no result: DAX1 inh-2) | DAX1 inh confirm 7.6 | SF1 mutant ctr 5.1 | hgDAF12 ag 11 | LXR ag 2 inactive
Cc1[nH]c(=O)[nH]c(=O)c1S(=O)(=O)Nc1ccc(S(N)(=O)=O)cc1	none
Oc1ccccc1-c1cc(-c2ccccc2Cl)[nH]n1	hgDAF-12 ag 25, DAX1 inh-1 8.6, ssDAF-12 act 4.0, hcDAF-12 act 19 | DAX1 inh confirm 19 | SF1 mutant ctr 11 | LXRb hcDAF ctr inactive | hcDAF12 ag 15 | hgDAF12 ag 27 | LXR ag 2 inactive
Fc1cccc(/C=N/Nc2ccc3ccccc3n2)c1	hgDAF-12 ag 20.9, DAX1 inh-1 6.7, ssDAF-12 act 1.7, hcDAF-12 act 11.6 | DAX1 inh confirm 16.3 | SF1 mutant ctr 6.6 | LXRb hcDAF ctr inactive | hcDAF12 ag 11.4 | hgDAF12 ag 19.7 | LXR ag 2 inactive
Cc1ccc(-c2nc(NCCCO)c3ccccc3n2)cc1	none

Assay outcomes from PubChem BioAssay.
